Calb FLC: affects C. albicans growth with fluconazole. hit rate 0.57% among 300,000. C. albicans CaCi-2 (fluconazole-resistant clinical isolate) + fluconazole, Alamar Blue growth, 48 h. growth inhibition, % (concentration not given with the values). AID 1979;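 active = growth inhibition above about 58% in most replicates, limit read from the data, passing the limit was not always enough; inconclusive = exactly half the replicates above a set limit; inactive = most replicates below a set limit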;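 also: all wells also contain fluconazole at 8 µg/ml as a sub-toxic cotreatment; 0% = median of DMSO wells and 100% = median of geldanamycin control wells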
CSC inhib: blocks cancer stem cells | cancer stem cell-like cells viability, luminescence | inhibition, % at 7.5 µM | hit rate 1.1% among 300,000; in the data active = inhibition above about 75%; inconclusive = no clear call, values can overlap the other calls; tested in HMLE shEcad cells
Mdm2 MdmX PPI: inhibitors of human Mdm2/MdmX interaction; O15151+Q00987; SaOS-2 split-luciferase Mdm2/MdmX complementation, luminescence; inhibition, % at 8 µM; hit rate 3% among 330,000; AID 485346;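 active = inhibition of at least 50% at 8 µM in the primary screen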
PP1 inh: blocks human PP1-alpha phosphatase, a PP5 counter-screen; AID 2235; hit rate 0.9% among 320,000; P62136; inhibition, % at 6.7 µM; purified PP1alpha, OMFP fluorescence;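 active = inhibition above the mean inhibition of all tested compounds plus 3 SD, computed separately for each screening campaign, cut at about 15% in these data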
PP5 inh: blocks human protein phosphatase 5 activity; hit rate 0.18% among 320,000; AID 1987; purified PP5c, OMFP substrate fluorescence; P53041; inhibition, % at 6.7 µM;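 active = inhibition above the campaign's mean inhibition across all tested compounds plus 3 SD, cut at about 9.5% in these data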;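 also: 0% = DMSO only and 100% = 100 µM cantharidin control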
Target sequence (P53041 whole entry, looked up): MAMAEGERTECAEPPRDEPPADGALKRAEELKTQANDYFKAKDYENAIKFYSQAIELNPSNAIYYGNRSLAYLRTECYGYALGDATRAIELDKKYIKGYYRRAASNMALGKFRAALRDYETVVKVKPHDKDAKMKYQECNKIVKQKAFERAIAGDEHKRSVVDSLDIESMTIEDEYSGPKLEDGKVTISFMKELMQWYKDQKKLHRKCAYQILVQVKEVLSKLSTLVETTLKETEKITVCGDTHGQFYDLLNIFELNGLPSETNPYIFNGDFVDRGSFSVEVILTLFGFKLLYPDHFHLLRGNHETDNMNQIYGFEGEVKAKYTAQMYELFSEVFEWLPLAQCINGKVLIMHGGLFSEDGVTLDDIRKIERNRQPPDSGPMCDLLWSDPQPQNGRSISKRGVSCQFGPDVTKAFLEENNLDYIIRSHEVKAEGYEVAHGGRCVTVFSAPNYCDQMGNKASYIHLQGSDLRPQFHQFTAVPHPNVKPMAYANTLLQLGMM
Beta cell apopt: beta cell apoptosis inhibition; protection from apoptosis, % (no concentration beside the values); INS-1E cytokine-induced death, ATP luminescence, 48 h; percent of positive-control rescue, neutral wells zero; hit rate 0.8% among 300,000;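 active = Every replicate reaches about 75%, or at least half do and their mean reaches it too, limit read from the data; inconclusive = At least half of replicates reach the limit but their mean does not; inactive = Under half of replicates reach the limit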;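 also: 0% = cytokine-treated negative control wells and 100% = positive control rescue; higher means more ATP so stronger rescue from cytokine killing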
The depositor's hits bear a star. Only some compounds are listed: those with a hit (about 4.9% of all), similar ones and a draw of the others.

How did O=Nc1c(O)n(Cc2ccc(Cl)c(Cl)c2)c2ccccc12 do in these assays?
Calb FLC: 79*; CSC inhib: 84*; Mdm2 MdmX PPI: 49; PP1 inh: 10; PP5 inh: 2; Beta cell apopt: 11

Results for O=C(CS(=O)(=O)Nc1ccc(F)cc1Cl)Nc1ccc(F)cc1Cl ?
Calb FLC: 79*; Mdm2 MdmX PPI: -11; PP1 inh: 0; PP5 inh: 1

What do the screens show for `O=C(CON=C1c2ccccc2-c2ccccc21)NC12CC3CC(CC(C3)C1)C2`?
Calb FLC: -12; CSC inhib: 179*; Mdm2 MdmX PPI: 26; PP1 inh: -2; PP5 inh: 0; Beta cell apopt: -9

Results for CCOc1ccc2nc(N3C(=O)/C(=C/c4ccccc4)NC3=S)sc2c1 ?
Calb FLC: 92*; Mdm2 MdmX PPI: -43; PP1 inh: -2; PP5 inh: 1; Beta cell apopt: 15

Results for O=C(Nc1nc(-c2ccccc2)c(C(=O)c2ccccc2)s1)c1ccc(S(=O)(=O)N2CCCC2)cc1 ?
Calb FLC: -7; CSC inhib: 27; Mdm2 MdmX PPI: -4; PP1 inh: -4; PP5 inh: -2; Beta cell apopt: 7

Results for Brc1cccc(OCCN2CCc3ccccc3C2)c1 ?
Calb FLC: 36; CSC inhib: 84*; Mdm2 MdmX PPI: 7; PP1 inh: 1; PP5 inh: 3; Beta cell apopt: 2

What do the screens show for `CCc1nn2c(=O)c(S(=O)(=O)Nc3ccc(Cl)cc3)c(C)nc2s1`?
Calb FLC: -13; CSC inhib: -9; Mdm2 MdmX PPI: 16; PP1 inh: -1; PP5 inh: 2; Beta cell apopt: -10

Results for Cc1cccc(NC(=O)NN2CCN(C)CC2)c1C ?
Calb FLC: inconclusive; CSC inhib: -3; Mdm2 MdmX PPI: 6; Beta cell apopt: -4

Results for CCc1ccc(OCC(=O)NC(NC(=S)Nc2ccc(C)cc2C)C(Cl)(Cl)Cl)cc1 (configuration not stated) ?
Calb FLC: -14; CSC inhib: -9; Mdm2 MdmX PPI: 19; PP1 inh: 7; PP5 inh: 3; Beta cell apopt: 95*

What do the screens show for `O=C(Nc1ccc(S(=O)(=O)N2CCCCC2)cc1)c1ccc(CN2CCc3ccccc3C2)cc1`?
Calb FLC: 1; CSC inhib: 41; Mdm2 MdmX PPI: 25; PP1 inh: 8; PP5 inh: 6; Beta cell apopt: 107*

How did N#CC(C#N)=Cc1c(N2CCN(c3ccccc3)CC2)nc2ccccn2c1=O do in these assays?
Calb FLC: 6; CSC inhib: -8; Mdm2 MdmX PPI: 11; PP1 inh: -1; PP5 inh: 0; Beta cell apopt: 0

What do the screens show for `CCC(=O)N1N=C(c2cccs2)CC1c1ccc(C)cc1` (configuration not stated)?
Calb FLC: 11; CSC inhib: -6; Mdm2 MdmX PPI: -12; PP1 inh: 0; PP5 inh: 2; Beta cell apopt: 3

What do the screens show for `CCOC(=O)N1CCN(C(=O)C2CCC(=O)N(Cc3ccc(Cl)cc3)C2)CC1` (configuration not stated)?
Calb FLC: 5; CSC inhib: -27; Mdm2 MdmX PPI: -2; PP1 inh: 0; PP5 inh: 0; Beta cell apopt: 6

Results for Cc1c(C(=O)NN2CCCCC2)nn(-c2ccc(Cl)cc2Cl)c1-c1ccc(I)cc1 ?
CSC inhib: 101*; PP1 inh: 8; PP5 inh: -2; Beta cell apopt: 59

What do the screens show for `CCOc1ccccc1NC(=O)c1ccc2ccccc2c1`?
Calb FLC: 0; CSC inhib: -5; Mdm2 MdmX PPI: 7; PP1 inh: 4; PP5 inh: 3; Beta cell apopt: 0

What do the screens show for `CC1CC1C(=O)N(C)CC(=O)Nc1cccc(F)c1` (configuration not stated)?
Calb FLC: 5; CSC inhib: -15; Mdm2 MdmX PPI: -9; PP1 inh: 2; PP5 inh: 0; Beta cell apopt: 1

Results for CCC(=O)N1COC[C@@H]1Cc1ccccc1 ?
Calb FLC: -16; CSC inhib: -11; Mdm2 MdmX PPI: -8; PP1 inh: -2; PP5 inh: 4; Beta cell apopt: 2

Results for Fc1ccc(N2CCN(Cc3c[nH]c4ccccc34)CC2)cc1 ?
Calb FLC: -17; CSC inhib: -3; Mdm2 MdmX PPI: 9; PP1 inh: -4; PP5 inh: -2; Beta cell apopt: 91*

How did Cc1cc(N/N=C/c2ccccc2)nc(N)n1 do in these assays?
Calb FLC: 3; CSC inhib: -9; Mdm2 MdmX PPI: -1; PP1 inh: 5; PP5 inh: 0; Beta cell apopt: -7

What do the screens show for `COc1ccc2sc(-c3ccc(N(C)C)cc3)c(C#CCCO)c2c1`?
CSC inhib: 122*; Mdm2 MdmX PPI: 47; PP1 inh: -5; PP5 inh: 5; Beta cell apopt: 3

Results for CCOC(=O)c1cc(-c2ccco2)nn1-c1ccc(C)cc1 ?
Calb FLC: 1; CSC inhib: -5; Mdm2 MdmX PPI: -4; PP1 inh: -2; PP5 inh: 2

Results for O=[N+]([O-])c1ccc(O)c(/C=N/Nc2ccc(Cl)nn2)c1 ?
Calb FLC: 117*; CSC inhib: 107*; Mdm2 MdmX PPI: 40; PP1 inh: -3; PP5 inh: 1; Beta cell apopt: 110*

How did O=c1cc(CN2CCN(c3cccc(Cl)c3)CC2)c2cc(O)c(-c3ccccc3)cc2o1 do in these assays?
Calb FLC: -6; CSC inhib: -8; Mdm2 MdmX PPI: 41; PP1 inh: -1; PP5 inh: 2; Beta cell apopt: 6

What do the screens show for `CCCCC(CC)CN1C(=O)/C(=C/c2ccncc2)SC1=S` (configuration not stated)?
Calb FLC: -7; CSC inhib: 107*; Mdm2 MdmX PPI: 21; PP1 inh: -3; PP5 inh: 1; Beta cell apopt: 88*

Results for CCOc1ccc(NC(=O)CC2C(=O)N(CC)C(=S)N2CCN2CCOCC2)cc1 (configuration not stated) ?
Calb FLC: 8; CSC inhib: 0; Mdm2 MdmX PPI: 9; PP1 inh: 0; PP5 inh: -1; Beta cell apopt: 2

How did Clc1ccc(-c2cc(-c3nnc4n3CCCCC4)c3ccccc3n2)cc1 do in these assays?
Calb FLC: 19; CSC inhib: 12; Mdm2 MdmX PPI: 1; PP1 inh: 0; PP5 inh: 2; Beta cell apopt: 100*

What do the screens show for `N#CC1=C(N)Oc2cc(N)ccc2C1c1cccc(Br)c1` (configuration not stated)?
Calb FLC: -4; CSC inhib: 82*; Mdm2 MdmX PPI: 42; Beta cell apopt: 3
